Screening data as filed in PubChem BioAssay.
LDHA block – qHTS assay for inhibitors of human lactate dehydrogenase; purified LDHA, NADH/diaphorase-resazurin fluorescence; active compounds read low; activity change, % (values are at about 110 or 230 µM); 0.15% of 480,000 active; AID 1347041, 2019; in the data active = activity change below about -30%; inconclusive = mostly about -25% to -30%
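Human LDH5 at 2 nM final in Tris HCl pH 7.4 with 0.06 mM NADH and 0.2 mM pyruvate, reacted 5 minutes at room temperature. Remaining NADH coupled via diaphorase/resazurin; resorufin fluorescence read at 0 and 20 minutes, normalized to enzyme-free and DMSO wells.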
12-LOX inh – Primary qHTS assay for inhibitors of human arachidonate 12S-lipoxygenase (ALOX12): Round 2; Polyunsaturated fatty acid lipoxygenase ALOX12 (Homo sapiens), P18054; purified 12hLO, xylenol orange hydroperoxide absorbance; Potency, µM (doses to about 108 µM), hits mostly inhibitors; 1.1% of 580,000 active; active = well fitted inhibition curve with a large enough effect; inconclusive = small, poorly fitted or top-dose-only effect, or another doubt; inactive = no such curve, though single readings can be large or run the other way
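Purified human 12hLO at 150 nM in 25 mM Hepes, 0.01% Triton X-100, pH 7.0, preincubated 15 min at room temperature with compound. Reaction started with 40 uM arachidonic acid, 30 min at room temperature. Hydroperoxide measured by Fe-xylenol orange, 573/405 nm absorbance ratio.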
ClpP mod – qHTS Assay for Activators of ClpP. Potency, µM (series often up to 57.5 µM). AID 651965, 2013. ATP-dependent Clp protease proteolytic subunit (Bacillus subtilis (strain 168)), P80244. 1.9% of 340,000 active. purified B. subtilis ClpP, FRET peptide cleavage, 20 min; active = well fitted falling curve with a large enough effect; inconclusive = small, poorly fitted or top-dose-only effect; inactive = no such curve, though single readings can be large or run the other way; note: the source files actives as falling curves though it sought activators and does not explain the sign; nearly all actives have a fitted effect of over 65% in size
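ClpP 10 microg/mL final, pH 8 Tris/KCl buffer with BSA, glycerol, Tween-20; compound pinned in; FRET-FV substrate; RT 20 min; Ex320/Em430; ΔFRET vs ADEP 5.8 microM, DMSO, no enzyme.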
hERG WT inh – qHTS for Inhibitors of KCHN2 3.1: Wildtype qHTS; U2OS, BacMam KCNH2, thallium flux FluxOr; active compounds read low; AID 720551, 2013; Voltage-gated inwardly rectifying potassium channel KCNH2 (Homo sapiens), Q12809; activity change, % at 1.84 µM; 0.37% of 340,000 active;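 active = maximum activity change below -70%; inconclusive = maximum activity change between -70% and -50%; inactive = maximum activity change above -50%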
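U2OS cells transduced with wild-type KCNH2 virus are loaded with FluxOr dye for 45 min, and thallium flux is measured in kinetic reads before and after stimulation buffer. Rate constants are normalized to DMSO controls.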
KCNH2 3.1 inh – qHTS for Inhibitors of KCHN2 3.1: Mutant qHTS. Potassium voltage-gated channel subfamily H member 2, brain isoform KCNH2 3.1 (human). U2OS KCNH2 3.1, thallium flux FluxOr; active compounds read low. activity change, % (tested at about 1.8 µM). 0.95% of 340,000 active. AID 720553, 2013;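 active = maximum activity change below -70%; inconclusive = maximum activity change from -70% to -50%; inactive = maximum activity change above -50%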;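 note: thallium influx rate constant from kinetic fluorescence after stimulation buffer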
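Virally transduced U2OS (3.1 isoform, 4 h infection in dark at RT) → overnight 37 C → FluxOr + Red40 in HBSS/HEPES, 45 min → stimulation buffer, 2 min kinetic read → rate constant vs DMSO controls.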
BCR signal inh – qHTS Assay to Find Inhibitors of Chronic Active B-Cell Receptor Signaling. ABC-DLBCL IkBa-CBG/CBR reporter, luminescence ratio, 4 h. 0.05% of 340,000 active. Potency, µM (top dose mostly 46.1 µM), hits mostly inhibitors; active = well fitted inhibition curve with a large enough effect in the signal ratio, with a control signal flat, not every such curve was filed as active; inconclusive = small, poorly fitted or top-dose-only effect, or effect the other way, or a change in a side signal; the % refers to the signal ratio
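Doxycycline induced both beetle luciferases in TMD8 lymphoma cells; IKK-driven degradation limits the IkappaBalpha-fused green signal, while red luminescence normalises for cell number and nonspecific effects. Compounds tested up to 46 uM, 4 hrs.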
A number is an active result; i = inactive; ? = inconclusive; nt = no result given. Only some compounds are listed: those with a hit (about 3% of all), similar ones and a draw of the others.

SMILES | LDHA block | 12-LOX inh | ClpP mod | hERG WT inh | KCNH2 3.1 inh | BCR signal inh
O=S(=O)(c1cc(F)ccc1F)N1CCN(Cc2cccc3cccnc23)CC1 | i | 15.8µM | nt | nt | nt | nt
COc1ccc(C)cc1-c1csc(NC(=O)c2ccccc2OCc2noc(C)n2)n1 | i | i | nt | nt | nt | nt
Cc1ccc(Cn2c(SCc3ccc(C(=O)O)cc3)nc3cccnc32)cc1 | i | i | 28µM | nt | nt | nt
COc1ccccc1N1CCN(c2nccnc2SCC(=O)Nc2cc(Cl)ccc2C)CC1 | i | i | nt | nt | nt | nt
COc1ccc(C=O)cc1CN1CCCCCC1 | i | i | nt | nt | nt | nt
FC(F)(F)c1ccc(NC(=S)NC2CCCCC2)cc1 | i | i | nt | i | i | ?
CCn1c(SCC(=O)Nc2ccccc2F)nnc1-c1ccoc1C | i | i | nt | i | -118 | i
CC1Cn2c(C(=O)NCc3ccccc3Cl)cc3cccc(c32)S1 (stereo not given) | i | i | 28.2µM | nt | nt | nt
O=C(NCc1ccccn1)Nc1ccccc1Cl | i | i | i | i | i | i
CC(C)C(=O)Nc1ccc(NC(=O)Nc2ccc(Cl)cc2)cc1 | i | ? | nt | nt | nt | nt
Cc1cc(OCC(O)CN2CCc3ccccc3C2)ccc1Cl (stereo not given) | i | ? | nt | i | -80 | i
COc1ccccc1NC(=O)C(Cc1ccc(Cl)cc1)c1nn[nH]n1 (stereo not given) | i | i | i | i | i | i
Cc1ccc(C2NC(=O)N(CC(=O)Nc3ccc(C(F)(F)F)cc3)C3=C2C(=O)OC3)cc1 (stereo not given) | nt | 10µM | nt | nt | nt | nt
CC(C)NC(=O)N1CCC2(CC1)NCCc1c2[nH]c2ccccc12 | nt | i | nt | nt | nt | nt
CCCN1CCN(c2cc3c(cc2F)c(=O)c(S(=O)(=O)c2ccc(Cl)cc2)cn3C)CC1 | i | i | 16µM | nt | nt | nt
CC(C)CN(CC(N)=O)CC(=O)N(C)C1(C#N)CCCCC1 | i | ? | nt | nt | nt | nt
COc1ccccc1-c1c(C)oc2c(CN3CCOCC3)c(O)ccc2c1=O | i | i | i | i | i | i
O=C(O)Cn1cc(C(=S)N2CCOCC2)c2ccccc21 | i | 10µM | i | i | i | ?
N=C1C(c2ccccc2)=C(O)CN1c1cccc(S(=O)(=O)N2CCCCC2)c1 | i | i | i | -225.3 | i | i
CC1CN(C(=O)c2cc3c(=O)n4ccccc4nc3s2)CC(C)O1 (stereo not given) | i | i | 18µM | i | i | i
O=C(Nc1ccc2[nH]c(=S)sc2c1)c1ccccc1 | i | ? | nt | i | i | i
O=S(=O)(O)c1cc(O)c(N=Nc2ccc(O)cc2O)c2ccccc12 | i | 8.9µM | nt | i | i | nt
